Measured values: PubChem BioAssay (Tox21)
Results filed as inconclusive are left out. The source made the active and inactive calls. Unless noted, the call rests on the fitted dose curve; in most records, active means well fitted curve in the direction sought with a large enough effect in the repeat runs; inconclusive means weak or mixed curves; inactive means no such curve, though single readings can be large; an effect the other way counts as inactive or inconclusive.

Assays:
[1] = qHTS assay to identify small molecule agonists of the sonic hedgehog signaling (Shh) pathway (AID 1259368; calls by dose curve;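 further: NIH/3T3-derived 3T3Gli1-Luc cells carrying a stable Gli1-driven firefly luciferase reporter; series mostly up to about 92 µM; nearly all actives have a fitted effect of over 15% in size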)
Procedure, shortened: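 Steps: seed 3T3 Gli1-Luc cells, incubate 4 hr at 37 C, pin-transfer compounds in DMSO alongside a positive control, incubate 24 hr, add luciferase detection reagent, wait 30 min at room temperature, read luminescence.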

[2] = qHTS assay to identify small molecule antagonists of the sonic hedgehog signaling (Shh) pathway (AID 1259369; calls by dose curve; further: nearly all actives have a fitted effect of over 45% in size; further: potency means the concentration at half of the fitted maximal effect)
Procedure, shortened: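 Inhibition of Shh signalling is measured as reduced Gli1-response-element firefly luciferase output in an NIH/3T3-derived stable reporter clone stimulated with conditioned medium for 24hr.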

[3] = biological target: Estrogen receptor beta (Homo sapiens) (UniProt Q92731); experiment: qHTS assay to identify small molecule agonists of the estrogen receptor beta (ER-beta) signaling pathway (AID 1259377; active means well fitted activation curve with a large enough effect in the signal ratio in the repeat runs, not every such curve was filed as active; the % refers to the signal ratio)
Procedure, shortened: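 In HEK293T cells bearing a UAS-beta-lactamase reporter under ER-beta control, DMSO-delivered compounds were incubated for 16 hr at 37C. Activity was detected as fluorescence 2 hours after LiveBLAzer B/G FRET substrate addition.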

[4] = biological target: Estrogen receptor beta (Homo sapiens) (UniProt Q92731); experiment: qHTS assay to identify small molecule antagonists of the estrogen receptor beta (ER-beta) signaling pathway (AID 1259378; active means well fitted inhibition curve with a large enough effect in the signal ratio in the repeat runs, not every such curve was filed as active; the % refers to the signal ratio)
Procedure, shortened: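 ER-beta-UAS-bla HEK293T (GripTite) cells in 2% charcoal-stripped FBS medium were preincubated 6 hr at 37C, dosed with compound, then stimulated with 1 nM E2 (final) for 16 hr; beta-lactamase reporter read by B/G FRET fluorescence after 2 hr substrate loading.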

[5] = qHTS assay to identify small molecule agonists of the androgen receptor (AR) signaling pathway in the presence of an antagonist - cell viability counter screen (AID 1259379);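 further: MDA-kb2 human breast cancer cells carrying an MMTV luciferase reporter; series mostly up to about 92 µM; nearly all actives have a fitted effect of over 25% in size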
Procedure, shortened: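 Fluorescence from CellTiter-Fluor, added after 15 hr and read 1 hr later, gave cell viability. Cells were MDA-kb2 exposed to compounds (15 concentrations) in the presence of 3.0uM nilutamide at 37C, 0% CO2.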

[6] = qHTS assay to identify small molecule agonists of the estrogen receptor beta (ER-beta) signaling pathway - cell viability counter screen (AID 1259380); further: nearly all actives have a fitted effect of over 30% in size
Procedure, shortened: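 Same-well viability counter screen. Cells: ER-beta-UAS-bla HEK293T, plated 6 hr before compound, in 2% charcoal-stripped FBS. Compound exposure 16 hr, 37C; viability by CellTiter-Glo luminescence after 30 min at room temperature.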

[7] = biological target: Androgen receptor (Homo sapiens) (UniProt P10275); experiment: qHTS assay to identify small molecule agonists of the androgen receptor (AR) signaling pathway in the presence of an antagonist (AID 1259381; calls by dose curve; further: nearly all actives have a fitted effect of over 15% in size)
Procedure, shortened: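 Cells are MDA-kb2 (human breast carcinoma, MMTV-luc, AR/GR responsive). Nilutamide is present at 3.0uM final throughout; compounds are added at 15 concentrations and incubated 16hr at 37C before ONE-Glo luminescence detection.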

[8] = qHTS assay to identify small molecule antagonists of the estrogen receptor beta (ER-beta) signaling pathway - cell viability counter screen (AID 1259382); further: series mostly up to about 92 µM; nearly all actives have a fitted effect of over 55% in size
Procedure, shortened: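 Following a 6 hr plating period, HEK293T cells carrying a UAS-driven beta-lactamase reporter under ER-beta control received compounds and 1nM E2 (final). After 16 hr at 37C and 2 hr substrate loading, CellTiter-Glo luminescence indicated viability.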

[9] = qHTS assay to identify small molecule agonists or antagonists of the thyroid stimulating hormone receptor (TSHR) signaling pathway - wild type cell line counter screen (AID 1259384; calls by dose curve)
Procedure, shortened: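 Wild-type HEK293 cells were plated 18 h at 37 C/5% CO2, pin-dosed with compound plus Ro20-1724 medium, held 30 min at room temperature, then given cAMP-d2 and anti-cAMP-cryptate; fluorescence was read after 1 h. Fifteen concentrations, triplicate.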

[10] = biological target: Thyrotropin receptor (Homo sapiens) (UniProt P16473); experiment: qHTS assay to identify small molecule antagonists of the thyroid stimulating hormone receptor (TSHR) signaling pathway (AID 1259385; calls by dose curve; further: nearly all actives have a fitted effect of over 20% in size)
Procedure, shortened: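 TSHR-HEK293 cells were plated and held 18 h at 37C/5% CO2, then given compound plus Ro20-1724 and stimulated with TSH at 1.5 ng/mL final. After 30 min at room temperature, cAMP was detected with cAMP-d2/anti-cAMP-cryptate (1 h) by fluorescence.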

[11] = qHTS assay to identify small molecule agonists of the estrogen receptor alpha (ER-alpha) signaling pathway in the presence of an antagonist - cell viability counter screen (AID 1259386);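 further: series mostly up to about 92 µM; cells exposed to compounds for 22 h at 37 °C before the viability read; nearly all actives have a fitted effect of over 30% in size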
Procedure, shortened: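 Cells are starved of estrogens for 5 days in charcoal-stripped serum, seeded for 24hr and co-treated with ICI-182,780 (10.0nM final) and test compounds. After 22hr at 37C, viability is read as CellTiter-Fluor fluorescence.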

[12] = biological target: Progesterone receptor (Homo sapiens) (UniProt P06401); experiment: qHTS assay to identify small molecule agonists of the progesterone receptor (PR) signaling pathway (AID 1346784; calls by dose curve; further: nearly all actives have a fitted effect of over 30% in size)
Procedure, shortened: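 Using charcoal-stripped serum (2%) to limit endogenous steroids, PR-UAS-bla HEK 293T cells received compounds for 16 hr at 37C after 6 hr plating; beta-lactamase FRET fluorescence was recorded following 2 hr substrate loading at room temperature.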

[13] = biological target: Progesterone receptor (Homo sapiens) (UniProt P06401); experiment: qHTS assay to identify small molecule antagonists of the progesterone receptor (PR) signaling pathway (AID 1346795; active means well fitted inhibition curve with a large enough effect in the signal ratio in the repeat runs, not every such curve was filed as active; the % refers to the signal ratio)
Procedure, shortened: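 Inhibition of R5020-induced (1 nM final) beta-lactamase reporter signal in PR-UAS-bla HEK293T cells was scored by FRET fluorescence after overnight (16 hr) compound treatment.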

[14] = qHTS assay to identify small molecule antagonists of the progesterone receptor (PR) signaling pathway - cell viability counter screen (AID 1346798); further: series mostly up to about 92 µM; nearly all actives have a fitted effect of over 50% in size
Procedure, shortened: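 ATP content as viability readout: CellTiter-Glo luminescence, 30 min room temperature, in PR-UAS-bla HEK293T cells after 16 hr compound/R5020 treatment at 37C and 5% CO2.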

[15] = qHTS assay to identify small molecule agonists of the progesterone receptor (PR) signaling pathway - cell viability counter screen (AID 1346799; calls by dose curve; further: nearly all actives have a fitted effect of over 45% in size)
Procedure, shortened: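 Cytotoxicity in PR-bla HEK293T cells: 16 h compound, 37C; CellTiter-Glo added post-FRET read; luminescence after 30 min RT.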

[16] = qHTS assay to identify small molecule antagonists of the TGF-beta/Smad signaling pathway - cell viability counter screen (AID 1346824); further: nearly all actives have a fitted effect of over 50% in size
Procedure, shortened: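 SBE-bla HEK 293T cells were plated overnight at 37 C, then given compounds in DMSO plus TGF-beta1 (added as 0.25 ng/mL solution) for 5 hr. After the bla read, CellTiter-Glo was added to the same wells and luminescence read after 30 min at room temperature.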

[17] = qHTS assay to identify small molecule agonists of the TGF-beta/Smad signaling pathway - cell viability counter screen (AID 1346829); further: top concentration of the series differs between compounds; nearly all actives have a fitted effect of over 45% in size
Procedure, shortened: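 After overnight seating at 37 C and 5% CO2, reporter cells got compounds for 5 hr and FRET substrate for 2 hr; cell viability then came from CellTiter-Glo luminescence.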

[18] = qHTS assay to identify small molecule agonists of the TGF-beta/Smad signaling pathway (AID 1346859; active means well fitted activation curve with a large enough effect in the signal ratio in the repeat runs, not every such curve was filed as active; the % refers to the signal ratio; further: series mostly up to about 77 µM)
Procedure, shortened: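 Stable Smad binding element-beta-lactamase HEK 293T cells; 5 hr compound exposure at 37 C under 5% CO2; 2 hr room-temperature substrate step; fluorescence excited at 405 nm, collected at 460 nm and 530 nm.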

[19] = biological target: Thyrotropin-releasing hormone receptor (Homo sapiens) (UniProt P34981); experiment: qHTS assay to identify small molecule antagonists of the thyrotropin-releasing hormone receptor (TRHR) signaling pathway (AID 1346877; active means well fitted inhibition curve with a large enough effect in the repeat runs, not every such curve was filed as active; further: series mostly up to about 51 µM)
Procedure, shortened: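 Cells (TRHR-HEK293) are plated and kept 18 h at 37 °C/5% CO2. A calcium-sensitive dye is added for 2 h, compound follows for 5 min at room temperature, and TRH is then given at 1 nM final.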

[20] = biological target: Estrogen receptor (Homo sapiens) (UniProt P03372); experiment: qHTS assay to identify small molecule agonists of the estrogen receptor alpha (ER-alpha) signaling pathway in the presence of an antagonist (AID 1259383; calls by dose curve; further: top concentration of the series differs between compounds; nearly all actives have a fitted effect of over 15% in size)
Procedure, shortened: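 Cells are hormone-deprived for 5 days (charcoal-stripped FBS, no phenol red), plated for 24hr, spiked with 10.0nM ICI-182,780, then dosed at 15 concentrations. After 22hr at 37C, ONE-Glo luminescence reports ERE-luciferase activity.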
On the % scale 0 is the no-effect control and ±100 the full control effect.

Sequence of Estrogen receptor beta (Homo sapiens) (Q92731 whole entry, looked up): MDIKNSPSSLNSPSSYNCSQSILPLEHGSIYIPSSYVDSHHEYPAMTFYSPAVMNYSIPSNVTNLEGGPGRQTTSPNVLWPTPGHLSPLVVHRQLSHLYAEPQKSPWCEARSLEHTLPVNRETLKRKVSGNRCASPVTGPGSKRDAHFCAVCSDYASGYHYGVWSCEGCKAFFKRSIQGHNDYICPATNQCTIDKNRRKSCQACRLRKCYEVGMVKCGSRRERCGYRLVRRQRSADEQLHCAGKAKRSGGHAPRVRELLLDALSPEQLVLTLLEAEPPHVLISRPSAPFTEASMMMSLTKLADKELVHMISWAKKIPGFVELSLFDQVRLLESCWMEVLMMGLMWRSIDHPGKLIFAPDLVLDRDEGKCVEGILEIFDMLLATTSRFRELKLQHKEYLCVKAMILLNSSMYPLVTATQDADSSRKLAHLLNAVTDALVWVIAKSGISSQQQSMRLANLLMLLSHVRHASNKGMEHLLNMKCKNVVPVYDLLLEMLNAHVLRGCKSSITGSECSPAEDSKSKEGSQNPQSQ
Sequence of Estrogen receptor (Homo sapiens) (P03372 whole entry, looked up): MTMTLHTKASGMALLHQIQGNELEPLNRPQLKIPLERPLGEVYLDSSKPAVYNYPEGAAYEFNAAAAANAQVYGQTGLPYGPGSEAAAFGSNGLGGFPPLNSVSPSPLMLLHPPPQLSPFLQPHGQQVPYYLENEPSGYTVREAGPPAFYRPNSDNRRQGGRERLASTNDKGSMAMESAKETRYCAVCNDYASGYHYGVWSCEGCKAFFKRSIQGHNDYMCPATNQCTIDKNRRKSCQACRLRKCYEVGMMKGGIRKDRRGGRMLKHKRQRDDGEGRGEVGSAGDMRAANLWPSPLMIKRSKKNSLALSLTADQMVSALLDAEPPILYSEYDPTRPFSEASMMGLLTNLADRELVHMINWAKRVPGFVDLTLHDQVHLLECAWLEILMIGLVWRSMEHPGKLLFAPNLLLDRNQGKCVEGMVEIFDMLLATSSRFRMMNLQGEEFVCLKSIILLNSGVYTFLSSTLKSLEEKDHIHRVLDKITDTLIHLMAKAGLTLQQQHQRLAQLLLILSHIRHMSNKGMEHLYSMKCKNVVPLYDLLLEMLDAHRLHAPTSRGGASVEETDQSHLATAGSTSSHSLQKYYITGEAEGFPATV
Sequence of Thyrotropin receptor (Homo sapiens) (P16473 whole entry, looked up): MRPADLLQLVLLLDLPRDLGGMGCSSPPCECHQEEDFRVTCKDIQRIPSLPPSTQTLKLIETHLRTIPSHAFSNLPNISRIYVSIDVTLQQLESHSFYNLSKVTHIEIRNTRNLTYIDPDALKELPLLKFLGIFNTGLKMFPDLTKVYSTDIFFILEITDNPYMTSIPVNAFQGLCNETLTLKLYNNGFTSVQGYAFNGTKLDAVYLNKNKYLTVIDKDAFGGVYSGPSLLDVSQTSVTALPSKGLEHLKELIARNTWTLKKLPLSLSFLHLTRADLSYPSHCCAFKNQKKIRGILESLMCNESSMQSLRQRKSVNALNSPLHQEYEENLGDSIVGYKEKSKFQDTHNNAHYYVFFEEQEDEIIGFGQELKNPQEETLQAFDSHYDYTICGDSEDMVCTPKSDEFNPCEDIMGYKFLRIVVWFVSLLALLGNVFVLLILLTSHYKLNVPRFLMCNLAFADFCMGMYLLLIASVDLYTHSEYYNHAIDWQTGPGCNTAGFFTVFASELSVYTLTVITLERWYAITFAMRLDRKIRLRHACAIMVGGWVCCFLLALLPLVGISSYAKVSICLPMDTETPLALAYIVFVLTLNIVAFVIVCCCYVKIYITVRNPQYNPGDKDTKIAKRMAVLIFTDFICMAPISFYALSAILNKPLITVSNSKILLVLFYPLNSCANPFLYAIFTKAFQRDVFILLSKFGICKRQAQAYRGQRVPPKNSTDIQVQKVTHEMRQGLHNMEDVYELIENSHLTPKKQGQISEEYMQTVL
Sequence of Thyrotropin-releasing hormone receptor (Homo sapiens) (P34981 whole entry, looked up): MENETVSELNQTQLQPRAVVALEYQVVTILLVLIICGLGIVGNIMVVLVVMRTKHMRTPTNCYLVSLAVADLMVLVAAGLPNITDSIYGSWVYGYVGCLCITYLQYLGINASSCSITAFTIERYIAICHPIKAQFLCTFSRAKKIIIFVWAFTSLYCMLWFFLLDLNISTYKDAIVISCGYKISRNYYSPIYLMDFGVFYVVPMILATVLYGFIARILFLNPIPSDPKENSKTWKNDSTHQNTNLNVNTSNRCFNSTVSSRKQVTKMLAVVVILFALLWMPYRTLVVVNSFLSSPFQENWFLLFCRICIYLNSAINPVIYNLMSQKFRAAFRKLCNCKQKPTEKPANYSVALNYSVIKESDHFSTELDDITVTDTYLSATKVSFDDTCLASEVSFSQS
Sequence of Progesterone receptor (Homo sapiens) (P06401 whole entry, looked up): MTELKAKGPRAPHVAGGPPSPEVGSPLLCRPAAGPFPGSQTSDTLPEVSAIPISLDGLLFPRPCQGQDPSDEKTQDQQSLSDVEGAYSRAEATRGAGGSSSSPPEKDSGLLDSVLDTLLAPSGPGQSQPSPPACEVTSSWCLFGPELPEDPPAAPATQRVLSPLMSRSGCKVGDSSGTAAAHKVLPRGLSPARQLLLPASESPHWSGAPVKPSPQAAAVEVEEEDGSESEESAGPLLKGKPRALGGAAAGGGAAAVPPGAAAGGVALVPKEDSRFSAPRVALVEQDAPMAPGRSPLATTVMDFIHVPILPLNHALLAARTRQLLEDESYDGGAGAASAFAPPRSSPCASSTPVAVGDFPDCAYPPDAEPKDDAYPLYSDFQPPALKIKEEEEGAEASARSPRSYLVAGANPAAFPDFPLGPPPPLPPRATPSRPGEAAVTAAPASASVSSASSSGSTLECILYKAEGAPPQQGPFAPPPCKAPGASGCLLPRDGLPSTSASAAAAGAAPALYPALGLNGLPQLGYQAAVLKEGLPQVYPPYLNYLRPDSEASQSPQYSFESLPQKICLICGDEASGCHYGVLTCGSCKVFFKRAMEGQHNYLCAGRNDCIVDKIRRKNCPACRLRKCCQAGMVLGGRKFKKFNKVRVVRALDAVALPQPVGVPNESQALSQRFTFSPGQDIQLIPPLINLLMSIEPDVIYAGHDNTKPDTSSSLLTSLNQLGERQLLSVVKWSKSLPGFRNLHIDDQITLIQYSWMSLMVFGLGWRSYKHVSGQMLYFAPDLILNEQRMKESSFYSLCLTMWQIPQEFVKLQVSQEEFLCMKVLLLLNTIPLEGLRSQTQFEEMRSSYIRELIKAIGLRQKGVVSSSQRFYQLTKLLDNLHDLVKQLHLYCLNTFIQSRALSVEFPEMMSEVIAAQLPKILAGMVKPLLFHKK
Sequence of Androgen receptor (Homo sapiens) (P10275 whole entry, looked up): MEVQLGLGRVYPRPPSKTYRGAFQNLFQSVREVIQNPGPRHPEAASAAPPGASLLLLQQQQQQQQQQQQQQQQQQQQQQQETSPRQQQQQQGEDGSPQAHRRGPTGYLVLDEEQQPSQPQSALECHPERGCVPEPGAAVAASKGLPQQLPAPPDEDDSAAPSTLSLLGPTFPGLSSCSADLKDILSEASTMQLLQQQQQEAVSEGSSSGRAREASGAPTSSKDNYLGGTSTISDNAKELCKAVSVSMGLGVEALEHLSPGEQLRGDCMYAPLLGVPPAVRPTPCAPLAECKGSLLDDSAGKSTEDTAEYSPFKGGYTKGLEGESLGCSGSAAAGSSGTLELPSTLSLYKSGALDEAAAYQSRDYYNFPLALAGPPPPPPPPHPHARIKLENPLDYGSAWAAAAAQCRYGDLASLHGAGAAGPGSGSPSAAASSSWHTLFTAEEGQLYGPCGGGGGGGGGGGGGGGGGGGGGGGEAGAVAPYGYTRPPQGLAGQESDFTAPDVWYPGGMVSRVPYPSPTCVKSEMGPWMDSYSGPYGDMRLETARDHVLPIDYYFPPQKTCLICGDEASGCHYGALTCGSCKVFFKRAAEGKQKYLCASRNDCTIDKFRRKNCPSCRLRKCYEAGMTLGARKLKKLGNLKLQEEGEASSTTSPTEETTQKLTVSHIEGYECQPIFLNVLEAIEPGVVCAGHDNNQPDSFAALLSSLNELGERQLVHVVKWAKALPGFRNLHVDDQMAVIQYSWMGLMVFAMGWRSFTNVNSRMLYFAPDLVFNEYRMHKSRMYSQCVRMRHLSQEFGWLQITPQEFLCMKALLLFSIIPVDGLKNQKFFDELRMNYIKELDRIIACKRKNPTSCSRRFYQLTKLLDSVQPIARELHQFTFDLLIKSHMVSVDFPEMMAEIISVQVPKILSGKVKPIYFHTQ

c1cnc2c(n1)CCCC2
inactive: Potency [1] | Potency [2] | Potency [3] | Potency [4] | Potency [5] | Potency [6] | Potency [7] | Potency [8] | outcome [9] | Potency [10] | Potency [11] | Potency [12] | Potency [13] | Potency [14] | Potency [15] | outcome [16] | outcome [17] | outcome [18] | outcome [19]

[O]=[Bi]
inactive: activity change [1] -0.104% [at 8.39 µM, stronger effect = higher value] | activation [3] 4.87% [at 8.39 µM] | activity, negative = inhibition [4] 1.25% [at 8.39 µM] | activity change, negative = cytotoxicity [5] 2.01% [at 8.39 µM] | activity change, negative = cytotoxicity [6] 4.86% [at 8.39 µM] | activity change, negative = cytotoxicity [8] -2.24% [at 8.39 µM] | activation [20] 0.802% [at 8.39 µM] | activity change, negative = cytotoxicity [11] -3.93% [at 8.39 µM] | activation [12] 4.47% [at 8.39 µM] | activity change, negative = cytotoxicity [15] 0% [at 8.39 µM] | viability change, negative = cytotoxic [16] -10.5% [at 6.97 µM] | activity change, negative = cytotoxicity [17] -9.02% [at 6.97 µM] | activation [18] 2.8% [at 6.97 µM] | activity, negative = inhibition [19] 3.48% [at 4.65 µM]
active: Potency [2] 1.67 µM

OC/C(Br)=C(\Br)CO
inactive: Potency [1] | Potency [2] | Potency [3] | Potency [4] | Potency [5] | Potency [6] | Potency [8] | outcome [9] | Potency [11] | Potency [12] | Potency [13] | Potency [14] | Potency [15] | outcome [16] | outcome [17] | outcome [18] | outcome [19]

CCCOC(=O)c1ccc(C(=O)OCCC)nc1
inactive: Potency [1] | Potency [2] | Potency [3] | Potency [4] | Potency [5] | Potency [6] | Potency [8] | Potency [20] | outcome [9] | Potency [10] | Potency [11] | Potency [14] | Potency [15] | outcome [16] | outcome [17] | outcome [19]

CC1CN(c2cc3c(cc2F)c(=O)c(C(=O)O)cn3-c2ccc(F)cc2F)CCN1 (configuration not stated)
inactive: activity change [1] 0.373% [at 8.39 µM, stronger effect = higher value] | activity change, negative = inhibition [2] 30.3% [at 8.39 µM] | activation [3] -1.89% [at 8.39 µM] | activity, negative = inhibition [4] 1.81% [at 8.39 µM] | activity change, negative = cytotoxicity [5] 0.826% [at 8.39 µM] | activity change, negative = cytotoxicity [8] 1.64% [at 8.39 µM] | activation [20] 0.293% [at 8.39 µM] | cAMP activity change [9] -5.92% [at 8.39 µM] | activity change, negative = inhibition [10] -6.71% [at 8.39 µM] | activity change, negative = cytotoxicity [11] -5.19% [at 8.39 µM] | activation [12] -0.275% [at 8.39 µM] | activity change, negative = inhibition [13] 4.51% [at 8.39 µM] | activity change, negative = cytotoxicity [14] 0.324% [at 8.39 µM] | activity change, negative = cytotoxicity [15] -0.292% [at 8.39 µM] | viability change, negative = cytotoxic [16] -5.24% [at 6.97 µM] | activity change, negative = cytotoxicity [17] 5.65% [at 6.97 µM] | activation [18] -2.82% [at 6.97 µM] | activity, negative = inhibition [19] 2.02% [at 4.65 µM]

CC(C)(O)c1ccccc1CC[C@@H](SCC1(CC(=O)O)CC1)c1cccc(/C=C/c2ccc3ccc(Cl)cc3n2)c1
inactive: Potency [1] | Potency [2] | Potency [3] | Potency [4] | Potency [5] | Potency [8] | Potency [20] | outcome [9] | Potency [10] | Potency [12] | Potency [13] | Potency [14] | outcome [16] | outcome [17] | outcome [18] | outcome [19]

CC1CC(O)CC(C)(C)C1 (configuration not stated)
inactive: Potency [1] | Potency [2] | Potency [3] | Potency [4] | Potency [5] | Potency [6] | Potency [8] | outcome [9] | Potency [10] | Potency [11] | Potency [12] | Potency [13] | outcome [16] | outcome [17] | outcome [18] | outcome [19]
